Test systems include HCT-15 colon; HT29 colon; SNB-75 CNS; SNB-19 CNS; U251 CNS; PC-3 prostate; SK-MEL-5 melanoma; UACC-62 melanoma; LOX IMVI melanoma; SK-MEL-28 melanoma; SK-MEL-2 melanoma; EKVX NSCLC; SN12C renal; UO-31 renal; TK-10 renal; ACHN renal; CAKI-1 renal; A498 renal; CCRF-CEM leukemia; MOLT-4 leukemia.
Common to all, as to assay: NCI-60 one-dose screen, 48 h (100 = growth as untreated, 0 = no growth, -100 = all killed)
Holding throughout (conditions): 10 µM unless noted

About 83,000 compounds went through this panel and 20% of them were active in at least one assay; those are over-represented in the sample as a whole.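 Each cell line was grown in a 96-well plate and treated with one concentration of compound for 48 hours. Values below 10 were considered active.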 Unmarked numbers belong to inactive results. Calls of active or inactive are those of the source.

As for `Cn1c2c(Cl)c(Cl)ccc2c2cc(N)[nH]c(=O)c21`, the growth is 97.1% in the test on HCT-15 colon; 92.8% with HT29 colon; 77.7% with SNB-75 CNS; 98.4% with SNB-19 CNS; 93.8% with U251 CNS; 64.6% with PC-3 prostate. Moreover, the growth is 81.7% with SK-MEL-5 melanoma; 87.2% in the test on UACC-62 melanoma; 76.1% in the test with LOX IMVI melanoma; 103% in the test on SK-MEL-28 melanoma; 116% in the test with SK-MEL-2 melanoma; 59.9% in the test on EKVX NSCLC. Moreover, the growth in the test on SN12C renal was 92%; with UO-31 renal, 54.4%; with TK-10 renal, 120%; in the test on ACHN renal it was 82.6%; with CAKI-1 renal it was -23.4% (active); in the test with A498 renal, 56.5%. Further, the growth in the test with CCRF-CEM leukemia was 81.3%.

Consider `Fc1ccc(C2CC(c3cccc(Nc4ccncc4)c3)=NN2c2ccc(Cl)cc2)cc1` (stereo unspecified), for which the growth is 3.49% (active) in the test on HCT-15 colon; 2.11% (active) in the test on HT29 colon; 78.4% in the test with SNB-75 CNS; 87.5% in the test with SNB-19 CNS; 8.99% (active) in the test on U251 CNS; 49.4% in the test on PC-3 prostate. Further, the growth in the test on SK-MEL-5 melanoma was 82.8%; in the test with UACC-62 melanoma, 99.6%; in the test on LOX IMVI melanoma, -67.1% (active); in the test with SK-MEL-28 melanoma, 53.4%; with SK-MEL-2 melanoma it was 101%; in the test on EKVX NSCLC, 84.7%. For the same compound, the growth in the test with SN12C renal was 68.5%; in the test with UO-31 renal, 52.9%; in the test on TK-10 renal, 84.6%; in the test with ACHN renal, 75.6%; with CAKI-1 renal, 43.6%; in the test with A498 renal, 78%. For the same compound, the growth in the test on CCRF-CEM leukemia was 42.6%.

As for `CN(C)C(=O)OCc1nc2c(N3CCOCC3)nc(-c3ccccc3)nc2n1C`, the growth in the test on HCT-15 colon was -38.6% (active); in the test on HT29 colon it was -53.7% (active); with SNB-75 CNS, -87.2% (active); in the test on SNB-19 CNS it was 13.9%; in the test with U251 CNS it was -57.2% (active); in the test with PC-3 prostate it was -65.2% (active). In addition, the growth in the test with SK-MEL-5 melanoma is -95.7% (active); in the test with UACC-62 melanoma, -92% (active); in the test with LOX IMVI melanoma it was -84.7% (active); in the test with SK-MEL-28 melanoma, -95.4% (active); in the test on SK-MEL-2 melanoma, -73.5% (active); in the test on EKVX NSCLC, -56.8% (active). The growth in the test on SN12C renal is -90.7% (active); with UO-31 renal, -100% (active); in the test on TK-10 renal, -77.7% (active); in the test on ACHN renal it was -99.8% (active); with CAKI-1 renal it was -91.7% (active); with A498 renal, -32.3% (active). For the same compound, the growth with CCRF-CEM leukemia is -12% (active); in the test on MOLT-4 leukemia it was -3.34% (active).

For the compound `COc1ccc(-c2nc(SC)nc(N3CCOCC3)c2C#N)cc1`, the growth with HCT-15 colon was 93.9%; in the test on HT29 colon, 92.3%; in the test with SNB-75 CNS, 60.5%; in the test on SNB-19 CNS, 96.7%; in the test on U251 CNS, 91.1%; in the test with PC-3 prostate it was 81.1%. For the same compound, the growth in the test with SK-MEL-5 melanoma is 98.4%; in the test on UACC-62 melanoma, 83.5%; with LOX IMVI melanoma it was 96.1%; with SK-MEL-28 melanoma, 106%; with SK-MEL-2 melanoma, 101%; in the test with EKVX NSCLC, 97.7%. Further, the growth in the test with SN12C renal was 96.5%; in the test with UO-31 renal it was 67.4%; in the test with TK-10 renal it was 97.5%; in the test on ACHN renal, 94.3%; in the test with CAKI-1 renal it was 81.4%; with A498 renal, 63.1%. The growth in the test on CCRF-CEM leukemia is 88.7%.

As for `COc1c(Cl)cc(Cl)c2ccc(C=C3C(=O)NC(=S)NC3=O)nc12`, the growth in the test with HCT-15 colon is 103%; in the test with HT29 colon, 109%; with SNB-75 CNS, 95%; in the test on SNB-19 CNS it was 99.2%; with U251 CNS it was 105%; in the test with PC-3 prostate, 105%. Moreover, the growth was 101% in the test with SK-MEL-5 melanoma; 105% in the test on UACC-62 melanoma; 101% in the test with LOX IMVI melanoma; 103% in the test with SK-MEL-28 melanoma; 105% in the test on SK-MEL-2 melanoma; 104% in the test on EKVX NSCLC. For the same compound, the growth is 100% with SN12C renal; 93.2% with UO-31 renal; 107% in the test with TK-10 renal; 101% with ACHN renal; 91.7% with CAKI-1 renal; 93.8% in the test with A498 renal. Besides, the growth in the test with CCRF-CEM leukemia was 105%.

Turning to `COc1ccc(-c2nc(SCC(C)C)nc(N/N=C(/C)c3ccc(OC)c(OC)c3)c2C#N)cc1`, the growth in the test with HCT-15 colon is 79.8%; in the test on HT29 colon it was 90.4%; in the test with SNB-75 CNS, 80.2%; in the test with SNB-19 CNS, 78.2%; with U251 CNS, 89.6%; in the test on PC-3 prostate, 52.5%. In addition, the growth in the test on SK-MEL-5 melanoma was 74.6%; with UACC-62 melanoma it was 81.2%; in the test on LOX IMVI melanoma, 84.3%; with SK-MEL-28 melanoma, 84.5%; in the test on SK-MEL-2 melanoma, 103%; with EKVX NSCLC it was 89.5%. The growth with SN12C renal is 76.1%; in the test with UO-31 renal, 54.4%; in the test on TK-10 renal, 101%; with ACHN renal, 90.5%; in the test on CAKI-1 renal, 86%; in the test with A498 renal, 67.9%. Further, the values for the growth in the test with CCRF-CEM leukemia and in the test on MOLT-4 leukemia were 70.3% and 55.3%, respectively.

With `Fc1ccc(C2CC(c3cccc(Nc4ccncc4)c3)=NN2c2cc(Cl)cc(Cl)c2)cc1` (stereo unspecified), the growth is -42.3% (active) in the test with HCT-15 colon; -21.5% (active) in the test on HT29 colon; 72.2% with SNB-75 CNS; 82.3% in the test with SNB-19 CNS; -29.5% (active) in the test on U251 CNS; 26% in the test on PC-3 prostate. Moreover, the growth was 84.7% with SK-MEL-5 melanoma; 98.7% with UACC-62 melanoma; -83% (active) with LOX IMVI melanoma; 20.2% in the test with SK-MEL-28 melanoma; 105% in the test with SK-MEL-2 melanoma; 80% in the test on EKVX NSCLC. Further, the growth in the test with SN12C renal was 72%; in the test with UO-31 renal, 47.6%; in the test with TK-10 renal it was 74.8%; in the test on ACHN renal, 43.3%; with CAKI-1 renal it was 31.1%; with A498 renal it was 94.5%. Besides, the growth in the test on CCRF-CEM leukemia was 0.277% (active); in the test with MOLT-4 leukemia, 1.57% (active).

With `CN1CCN(CCCOc2ccc3ncnc(Nc4ccc(Oc5cccc(C(F)(F)F)c5)c(Cl)c4)c3c2)CC1`, the growth in the test on HCT-15 colon is -55.7% (active); with HT29 colon, -26.9% (active); in the test with SNB-75 CNS, -21.1% (active); in the test with SNB-19 CNS, 41.7%; with U251 CNS it was -11% (active); with PC-3 prostate, 7.28% (active). The growth is -96.8% (active) with SK-MEL-5 melanoma; -75.7% (active) with UACC-62 melanoma; -87.7% (active) in the test on LOX IMVI melanoma; -93.2% (active) in the test on SK-MEL-28 melanoma; 40.3% in the test with SK-MEL-2 melanoma; 36.6% in the test on EKVX NSCLC. Moreover, the growth was 27.1% in the test with SN12C renal; 20.1% with UO-31 renal; 19.3% with TK-10 renal; -37.5% (active) in the test on ACHN renal; 0.55% (active) in the test on CAKI-1 renal; 63.1% in the test with A498 renal. Also, the growth in the test with CCRF-CEM leukemia is -9.94% (active); with MOLT-4 leukemia, 3.44% (active).

(Values after PubChem BioAssay (NCI).)
